Experimental data taken from PubChem BioAssay (EPA / NIEHS).
Activity calls are given as the source filed them. How the source made its calls: active means hit-call score of the fitted dose curve at least 0.9, where 1 is the maximum; inactive means score below 0.9.

Read-out: Cytochrome P450 3A4 (Homo sapiens) (UniProt P08684)
Assay: LTEA_HepaRG_CYP3A4: Life Technologies and Expression Analysis (LTEA) Assay for CYP3A4 using HepaRG (AID 2283487)
Details: mRNA level, 48 h; actives raise or lower the signal
Procedure: LTEA_HepaRG is a cell based, multiplexed-readout assay that uses HepaRG, a human liver cell line, with measurements taken at 48 hours after chemical dosing on a 96-well plate.LTEA_HepaRG_CYP3A4 is one of 102 assay component(s) measured in the LTEA HepaRG cell culture assay. It is a marker of NR mediated metabolism.Data from the assay component LTEA_HepaRG_CYP3A4 was analyzed into 1 endpoint. This assay endpoint, LTEA_HepaRG_CYP3A4, was analyzed with bidirectional fitting relative to DMSO as the negative control and baseline of activity. Using a type of inducible reporter, measures of mRNA induction for gain or loss-of-signal activity can be used to understand regulation of transcription factor activity. To generalize the intended target to other relatable targets, this assay endpoint is annotated to the cyp intended target family, where the subfamily is xenobiotic metabolism.
A total of 1060 chemcials from the ToxCast library were tested in eight-point concentration-response experiments. Cell culture and cytotoxicity assays were conducted at Thermo Fisher Scientific's Custom Services facility (Madison, WI). A single lot of human HepaRG cells (Thermo Fisher Scientific, Frederick, MD) was used for the cell culture experiments. 96-well format collagen type I coated plates of human HepaRG cells were prepared using established methods. Briefly, cryopreserved HepaRG cells were thawed, plated at a density of approximately 100,000 cells/well in HepaRG Thaw, Plate, and General Purpose media (HPRG770, Thermo Fisher Scientific), and incubated for 48 hours. 0.5% DMSO was selected as vehicle control to balance the requisite need of DMSO in HepaRG cultures to maintain differentiation (for example, baseline metabolism, proportions of hepatocytes vs. cholangiocytes), while enabling further hepatic receptor pathway activation (for example, PXR and CAR) in response to chemical exposure. 48 hours after plating, the culture medium was replaced with HepaRG Serum-Free Incudtion Media. Cells were exposed to each test chemical in duplicate and maintained in CO2 incubators for another 48 hours. Chemical plates were thawed to room temperature and 200x concentrations of treatment groups were prepared. 8-point conentration-reponse curves were made with the highest exposure at 100 uM, followed by half-log dilutions, all in 0.5% DMSO. Each test plate contained variouse controls, induction positive controls (1mM phenobarbital), cytotoxicity positive controls ([…] aflatoxin B1), vehicle controls (0.5% DMSO), and total lysis controls (0.5% DMSO). Cell morphology images were taken using an Essen IncuCyte FLR automated microscope, with six 96-well plates imaged in about 24 minutes. Images were captured and exported and JPEG files. Spent culture media was transfered to black-well plates for the LDH assay, and remaining media was sorted at -80 C for later use. Cells were treated with RLT buffer and frozen until shipped for gene expression analysis. Total RNA was isolated from the cell suspension in 75 uL of Buffer RLT (Qiagen, Germantown, MD 20874) by Quintiles/Expression Analysis (Durham, NC) using a custom isolation procedure. Total RNA from each plate well was transferred to a preamplification plate. Fluidigm's 96.96 Dynamic ArrayTM (Fluidigm, Amsterdam, the Netherlands) technology was used for gene expression analyses by quantitative reverse transcription polymerase chain reaction (qRT-PCR, performed by Quintiles/Expression Analysis, Durham, NC)89. Standard TaqManTM Assays (Applied Biosystems/ThermoFisher Scientific, Foster City, CA) were used to assess the expression of 93 genes selected based on their selectivity and sensitivity to important hepatic receptors known to be modulated by environmental chemicals; importance in human hepatocyte functionality; and hepatotoxicity. […]

Cytochrome P450 3A4 (Homo sapiens), sequence (P08684 whole entry, looked up): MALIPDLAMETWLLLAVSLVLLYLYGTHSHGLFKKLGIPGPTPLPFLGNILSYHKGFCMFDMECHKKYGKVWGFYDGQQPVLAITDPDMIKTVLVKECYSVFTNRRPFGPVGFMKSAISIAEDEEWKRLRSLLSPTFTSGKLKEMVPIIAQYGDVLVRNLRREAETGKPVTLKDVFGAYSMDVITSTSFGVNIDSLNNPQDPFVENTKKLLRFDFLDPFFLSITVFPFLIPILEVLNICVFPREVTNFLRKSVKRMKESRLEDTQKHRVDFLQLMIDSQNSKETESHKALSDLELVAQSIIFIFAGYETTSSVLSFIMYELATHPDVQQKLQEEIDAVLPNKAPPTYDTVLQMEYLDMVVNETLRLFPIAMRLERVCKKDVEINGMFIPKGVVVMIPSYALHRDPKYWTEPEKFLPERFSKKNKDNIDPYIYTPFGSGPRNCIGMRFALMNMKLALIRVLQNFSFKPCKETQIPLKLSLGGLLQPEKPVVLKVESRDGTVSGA

Compound	AC50	outcome
CC[C@H](NC(=O)c1cc(F)ccc1NS(=O)(=O)c1cccc2cccnc12)c1ccccc1	0.957 µM (active)	–
O=C(O)c1ccccc1C(=O)OCc1ccccc1	–	inactive
CCOC(=O)O[C@H](C)OC(=O)c1ccc2c(c1)cc(C(=O)NC1CCN(C(C)C)CC1)n2Cc1cc(-c2ccc(Cl)s2)on1	–	inactive
CCCCOC(=O)c1ccc(O)cc1	–	inactive
Oc1ccccc1	–	inactive
O=C(O)Cc1cc(I)c(Oc2ccc(O)c(I)c2)c(I)c1	41.6 µM (active)	–
CCCCCCCCN(C)CCCCCCCC	–	inactive
Cc1ccc2oc(CN(Cc3ccccc3)C(=O)Nc3c(F)cc(F)cc3F)c(-c3ccc(Cl)cc3)c2c1	5.39 µM (active)	–
Cc1occc1C(=O)Nc1ccc(C(=O)N2CCC(F)(F)/C(=C\C(=O)N3CCC(N4CCCCC4)CC3)c3ccccc32)cc1	–	inactive
O=c1[nH]sc2ccccc12	–	inactive
NC(=O)c1nc(-c2cccc(-c3cc(F)ccc3OCC(F)(F)C(F)(F)F)c2)n[nH]1	81.1 µM (active)	–
CN1C(=O)CC[C@H]1c1cccnc1	–	inactive
CCO[Si](CCCNC(N)=O)(OCC)OCC	–	inactive
O=CCCCC=O	–	inactive
CN(C)C(=O)C1(N2CCCCC2)CCN(CC[C@@]2(c3ccc(Cl)c(Cl)c3)CN(C(=O)c3ccccc3)CCO2)CC1	25.7 µM (active)	–
CC1=CC(=O)/C(=C(/C)O)C(=O)O1	–	inactive
Cc1cn([C@H]2C[C@H](N=[N+]=[N-])[C@@H](CO)O2)c(=O)[nH]c1=O	–	inactive
CCCOC(=O)c1cc(O)c(O)c(O)c1	1.14 µM (active)	–
CCCCCCCCCC(=O)O	–	inactive
CN1C(=O)N(c2ccccc2Br)Cc2cnc(Nc3ccc4c(c3)OCC(CO)O4)nc21 (stereo not given)	89.6 µM (active)	–

Compound	AC50	outcome
Oc1ccc2ccccc2c1	–	inactive
COc1cccc([C@H](O)C2CCN(CCc3ccc(F)cc3)CC2)c1OC	50 µM (active)	–
COc1cc(C(=O)NC2CCN(C)CC2)ccc1Nc1ncc2c(n1)N(C1CCCC1)CC(F)(F)C(=O)N2C	–	inactive
O=C=NCCCCCCN=C=O	–	inactive
C[C@]12CC[C@@H]3c4ccc(O)cc4CC[C@H]3[C@@H]1CC[C@H]2O	–	inactive
Cc1ccc(C(C)C)cc1	–	inactive
O=C1c2ccccc2C(=O)N1CCc1noc(-c2ccc(CN3CCCCCC3)s2)n1	–	inactive
Cc1cc2c(cc1C(F)(F)F)N(C(=O)Nc1ccc(Oc3cccnc3C)nc1)CC2	1.89 µM (active)	–
CC(C)(C)c1csc(-c2cc3cc(OCc4ccccc4CC(=O)O)ccc3o2)n1	76.1 µM (active)	–
O=C(O)c1ccccc1-n1cc(C(=O)O)c(=O)c2cc(Nc3c(F)cc(F)cc3Cl)c(Cl)cc21	3.09 µM (active)	–
OC12N=C(c3ccccc3)SC1Cc1cc(Cl)ccc12 (stereo not given)	81.3 µM (active)	–
Cc1cccc2ccccc12	–	inactive
CCCCCCCCCCCCO	–	inactive
O=c1c(-c2ccc(O)cc2)coc2cc(O)cc(O)c12	–	inactive
CCCCCCCCCCCC[N+](C)(C)C	58.6 µM (active)	–
CCCCCCCC[Si](OCC)(OCC)OCC	–	inactive
Cc1oc2c(NC(=O)c3c(Cl)cccc3Cl)cccc2c1C(C)(C)O	81.9 µM (active)	–
CCCCCc1ccc(N)cc1	–	inactive
c1ccc2n[nH]nc2c1	–	inactive
CCCC(=O)OCCC(C)C	–	inactive
